Source: the supplement of paper PMC3334620
Over roughly 33,000 sequences, “E-score (-0.5 to 0.5)” has its median near -0.0034; the highest 2% begin near 0.25. Only a selection was taken, and the highest values are over-represented in it overall.

Target: T1, Yap3 (UniProt P38749)
T1 sequence: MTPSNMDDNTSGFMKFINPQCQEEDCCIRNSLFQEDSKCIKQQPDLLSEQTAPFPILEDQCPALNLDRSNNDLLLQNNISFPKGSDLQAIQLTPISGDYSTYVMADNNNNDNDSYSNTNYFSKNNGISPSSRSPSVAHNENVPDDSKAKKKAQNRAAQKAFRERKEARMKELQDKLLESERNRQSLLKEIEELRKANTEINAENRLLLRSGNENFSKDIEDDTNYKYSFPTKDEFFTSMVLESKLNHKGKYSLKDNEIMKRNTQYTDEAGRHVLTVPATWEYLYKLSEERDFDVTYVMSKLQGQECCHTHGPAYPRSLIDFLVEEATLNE
Assay: PBM E-score (8-mer binding enrichment) (E-score (-0.5 to 0.5)); higher = stronger / more preferred TF binding
Conditions: protein concentration: 100 nM; construct: GST-full length
Experimental: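 Universal 'all 10-mer' protein binding microarrays (Agilent AMADID 015681) probed with GST-tagged S. cerevisiae TFs (full-length or DBD) made by in vitro transcription/translation (PURExpress), about 100-200 nM. Bound TF was detected with fluorescent anti-GST. Each ungapped 8-mer (which stands for itself and its reverse complement) is scored by the PBM enrichment score (E-score), a modified Wilcoxon-Mann-Whitney statistic from -0.5 to +0.5, computed with the Universal PBM Analysis Suite. Scale: above 0.35 generally sequence-specific binding.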

Row | Sequence | PBM E-score
1 | GAACAAAA | 0.346
2 | TAGGTAGA | 0.076
3 | AATTTAAG | 0.106
4 | ATATCTCA | 0.268
5 | TCTCAGCA | 0.0139
6 | ACAACAGC | 0.0808
7 | CTTATTGC | 0.0255
8 | AATTATGA | 0.278
9 | CAACCGCG | 0.323
10 | ATTACGTG | 0.397
11 | ATAAAATC | 0.207
12 | CGAGCATC | 0.00988
13 | CAAATAAG | -0.0581
14 | AAATTTCA | 0.0121
15 | TTCCCGAA | 0.115
16 | CTGTGAAA | 0.264
17 | AACGCGCT | -0.012
18 | AATCCCCA | -0.0814
19 | GTATTTTA | 0.0831
20 | GCTTACGA | 0.219
21 | AGTATAAT | 0.293
22 | GTAGCGTA | 0.0978
23 | AATCCGGG | -0.242
24 | CAGTCTAC | -0.192
25 | AATTTCGA | -0.00117
26 | AAAGTACA | 0.27

Row | Sequence | PBM E-score
27 | CTATAAAA | 0.0227
28 | ACTAATTG | 0.167
29 | GATATTCA | 0.0491
30 | GGCTTCCC | -0.127
31 | CGTTGATC | 0.0509
32 | ACTCTAGA | 0.0228
33 | ATGAGTAA | 0.284
34 | AATCAACC | -0.0555
35 | ACATGGCA | -0.0266
36 | TACTAACA | 0.294
37 | ATTTATAG | 0.206
38 | AATGCAAA | 0.262
39 | GAAATCAA | 0.0981
40 | AATTTATA | 0.294
41 | GAGAAACA | 0.218
42 | GTGAACAC | -0.156
43 | CTTTGTAC | 0.0552
44 | GCCAAGAC | -0.195
45 | GATATATC | 0.133
46 | GATTACCA | 0.153
47 | AGACAATG | 0.0142
48 | GGTTACGA | 0.06
49 | CTCACGAA | 0.05
50 | AATGTGAC | 0.145
51 | AAGGTCAT | -0.047
52 | CAGACCTC | -0.181

Row | Sequence | PBM E-score
53 | ATAATATC | 0.194
54 | GTTAATGA | 0.133
55 | GCAAACAC | -0.0377
56 | TAGTAAGA | 0.227
57 | ACTAGCGC | 0.0683
58 | ATTTCATG | -0.0106
59 | CTTAGTAC | 0.0262
60 | GAAGTCGA | 0.0787
61 | CGATCGTA | 0.126
62 | GCTAATAA | 0.144
63 | AAGAGATT | 0.0728
64 | CATTTTAA | 0.219
65 | GTAGATTA | 0.245
66 | CTATAGTA | 0.156
67 | AAACGAGT | 0.217
68 | GTACAAGA | 0.0226
69 | CTCTAAAC | 0.167
70 | GCATGGGA | -0.197
71 | ACCGCAAA | 0.109
72 | ATGATCGA | 0.0147
73 | ACATTAGT | 0.0888
74 | CGTGGCTC | -0.321
75 | TACAGTAA | 0.183
76 | CACATTAC | 0.276
77 | CACTCGAC | -0.0984
78 | ATTAATTA | 0.241

Row | Sequence | PBM E-score
79 | AAGAACAG | 0.0639
80 | GCTACTAC | 0.255
81 | CATAACAA | 0.18
82 | AACGAACG | -0.00775
83 | GCGGCCTA | -0.0845
84 | ATTTTACC | 0.297
85 | AAAAACAA | 0.28
86 | ATTATCTC | 0.268
87 | CACGGATG | -0.164
88 | TCTATTAA | 0.188
89 | CATTTATA | 0.215
90 | CCCCGCCA | 0.0511
91 | ACAAATTA | 0.242
92 | ACACTGAT | 0.0678
93 | CGACCCAG | -0.23
94 | CTGTATGC | -0.0877
95 | AATACGTC | 0.188
96 | AGGATTAC | 0.125
97 | ACAACCAC | 0.0359
98 | GACTCGTA | -0.126
99 | ACAACATG | 0.136
100 | CCAGATAG | -0.0894
101 | AAATGAAA | 0.324
102 | ATTATGCA | 0.0948
103 | GTATTATA | 0.329
104 | CAGGTTAC | 0.0255

Row | Sequence | PBM E-score
105 | AATGTATG | 0.0768
106 | AAGGGTGA | -0.0745
107 | GCGTAATA | 0.305
108 | TCACGTAA | 0.359
109 | ACATTACG | 0.286
110 | CTAATGTA | 0.148
111 | GCGTCTCC | -0.0737
112 | ATTATGCC | 0.119
113 | AAAATAAC | 0.0743
114 | GTCCCTTA | 0.179
115 | ATAATAGG | 0.157
116 | GTACGTAA | 0.312
117 | AATAGAAC | 0.16
118 | GATAACCA | 0.161
119 | GTAGTTAA | 0.142
120 | TATCATGA | 0.0822
121 | CATTAAGA | 0.0516
122 | AAATTAAA | 0.319
123 | GCTGCATA | 0.0463
124 | AGTTACAC | 0.0567
125 | AATATATC | 0.157
126 | ACGTCCTA | 0.00661
127 | TACTATAA | 0.266
128 | CGGATTGC | 0.0717
129 | ATAAGTCC | 0.0332
130 | AGCCCTAG | -0.106

Row | Sequence | PBM E-score
131 | CCAGGTTC | -0.317
132 | CGGAAGAC | -0.00677
133 | ACGCAAGT | -0.0875
134 | ATGGTATA | 0.262
135 | ACAGACAA | 0.285
136 | CACCTCTA | 0.158
137 | AAAATACG | 0.234
138 | AACGCGCC | -0.0619
139 | AGGTTTGA | -0.014
140 | AGTGCTCG | -0.11
141 | AAGGTATC | -0.00987
142 | GAATATGA | 0.168
143 | AGTTAATA | 0.264
144 | ACTTTACA | 0.052
145 | TCTAATAA | 0.167
146 | GAGGTCTA | -0.165
147 | CATGCGCA | 0.0286
148 | TATTCACA | 0.27
149 | ACAGGTCG | -0.0506
150 | AAGTACTT | -0.202
151 | CTTATTAC | 0.251
152 | ACCACCAC | -0.00648
153 | AAACCTCG | -0.132
154 | CATTGTAA | 0.172
155 | AGGTGCCG | -0.101
156 | AACAAAAC | 0.239

Row | Sequence | PBM E-score
157 | CTATATAC | 0.367
158 | CGTACCAA | 0.21
159 | ATTTAATC | 0.212
160 | CACATTGC | 0.0928
161 | CGTGAGTA | -0.0244
162 | ATAAATCA | 0.207
163 | GTTTTATA | 0.139
164 | TCCATCCA | -0.0216
165 | CTGAAATA | 0.165
166 | ATTACAAA | 0.37
167 | AGTTGTGG | 0.271
168 | GGTTTATA | 0.0813
169 | CTGTAGTA | 0.281
170 | GGAGCCTA | -0.0407
171 | GAAAATCA | 0.132
172 | ACATATAA | 0.29
173 | ATAATGTA | 0.292
174 | AATATCAA | 0.244
175 | GATTGCGA | 0.108
176 | AATTTTAG | 0.107
177 | AATCCTCC | -0.0151
